Results taken from PubChem BioAssay AID1628 (Sanford-Burnham Center for Chemical Genomics, 2009).
Screen size: about 190,000 compounds; about 930 (0.49%) were called active. The list shows a part of the results. Results with a measured potency or affinity are listed apart. A number with no mark means an inactive call.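 Rule for the calls: active = z-score of insulin promoter reporter brightness in nuclei below -3 at 5 µM, with at least 500 cells counted; inconclusive = wells with under 500 cells, flagged as toxic or sparse; inactive = the rest.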

Assay: insulin promoter down-regulators in MIN6 cells, imaging, high-content screening, mouse beta cells (AID 1628)
Conditions: MIN6 insulin promoter GFP reporter, at 5 µM, stronger effect = lower value

| SMILES | z-score |
| --- | --- |
| Nc1cccc2c1C(=O)N(C(=O)c1cccc(S(=O)(=O)N3CCCC3)c1)C2=O | 3.15 |
| CCOC(=O)N1CCC(N2Cc3cccc(C(=O)N4CCN(c5cccc(C)c5C)CC4)c3C2=O)CC1 | 2.62 |
| Cc1ccc2[nH]c3c(N4CCCCCC4)ncnc3c2c1 | -3.59 (active) |
| COc1cc(C(=O)N/N=C(\c2ccccc2)c2ccccn2)cc(OC)c1OC | -3.93 (active) |
| NC(=S)n1[nH]c(-c2ccc([N+](=O)[O-])cc2)c(N=Nc2cccc(Cl)c2)c1=O | -3.23 (active) |
| CCc1c(C)nc2ncnn2c1N1CCC(C(=O)N2CCN(c3ccc(F)cc3)CC2)CC1 | -3.04 (active) |
| CC12CCC(C/C1=N/O)C2(C)C (centres undefined) | 0.65 |
| CCN1CCN(C(=O)c2cn(CC)c3ccc(S(=O)(=O)N(C)C)cc3c2=O)CC1 | 2.68 |
| O=S(=O)(NCc1csc(-c2ccccc2)n1)c1ccc(Cl)s1 | 0.86 |
| CCCCn1c(=O)[nH]c2nc3cc(N)ccc3nc2c1=O | 4.83 |
| CCn1c(Cn2nnc(-c3ccccc3)n2)nnc1SCC(=O)Nc1ccc(C(C)=O)cc1 | 4.86 |
| c1ccc(CSc2ccc(-c3ccccn3)nn2)cc1 | 4.07 |
| COc1ccc(OC)c(C(c2nnnn2C2CCCC2)N2CCN(c3ccccc3F)CC2)c1 (centres undefined) | -4.67 (active) |
| CCOC(=O)c1c(C)nc2c(c1C)c(=O)oc1ccccc12 | 0.62 |
| CCn1c(SCC(=O)Nc2cc(OC)c(OC)c(OC)c2)nnc1-c1cccs1 | -4.1 (active) |
| COc1ccc(CCNc2ncnc3cc(OC)c(OC)cc23)cc1OC | -3.22 (active) |
| Fc1ccc(NCc2nnc(SCc3nnc(-c4ccccc4)o3)n2Cc2ccccc2)cc1 | -4.77 (active) |
| O=C(O)CCCCCCCCCCCc1ccccc1 | 0.16 |
| COc1ccc(N=C2NC(=O)S/C2=C\c2ccc(N(C)C)cc2)cc1 | 3.4 |
| Nc1c(C(=O)c2cccs2)sc2nsc(SCCN3CCCCC3)c12 | 8.75 |
| CC1CCN(C(=O)c2cc3nc(C4CC4)cc(C(F)(F)F)n3n2)CC1 | -0.53 |
| CCSc1ccc(C(=O)Nc2ccc(Br)cn2)cc1[N+](=O)[O-] | 1.11 |
| COc1ccc(C2C(C(=O)c3ccccc3)=C(C)Nc3nc4ccccc4n32)c(OC)c1 (centres undefined) | 3.79 |
| CC1CN(S(=O)(=O)c2ccc(C(=O)Nc3sc4c(c3C(N)=O)CCN(C)C4)cc2)CC(C)O1 (centres undefined) | 11 |
| O=C(Cn1nnc(-c2ccc(S(=O)(=O)N3CCCC3)cc2)n1)Nc1ccccc1-n1cccc1 | -4 (active) |

| SMILES | z-score |
| --- | --- |
| C(=N\Nc1nc(-c2ccccn2)nc2ccccc12)/c1ccccc1 | -3.55 (active) |
| CCOc1cc(/C=N/NC(N)=O)cc(Br)c1OCc1ccccc1F | -5.46 (active) |
| COc1cccc2c(=O)n(CC(=O)Nc3cccc(F)c3)ccc12 | 3.43 |
| CC(C)CNC(=O)CSc1nnc(-c2cccc(S(=O)(=O)N3CCCCC3)c2)o1 | 4.75 |
| O=C1C2C3C=CC(C3)C2C(=O)N1CCc1ccccc1 (centres undefined) | 3.33 |
| CCn1ncc(Br)c1C(=O)Nc1sc2c(c1C(N)=O)CCC2 | 3.46 |
| O=C(C1=C[C@H](C2CC2)C[C@H](OCCCCO)O1)N1CCN(Cc2ccccc2)CC1 | 3.72 |
| CCN1CCN(C(=O)C2(NC(=O)Nc3cccc(F)c3)CCCCC2)CC1 | -4.67 (active) |
| CN(C)c1ccc(N/C=C/C(=O)c2ccc(F)cc2)cc1 | -5.01 (active) |
| COc1ccc(CCNc2ncnc3[nH]ncc23)cc1OC | -7.54 (active) |
| CCN(CC)S(=O)(=O)c1cccc(-c2nnc(SCCCC(=O)c3ccc(F)cc3)o2)c1 | -4.17 (active) |
| Cc1ccc(C2(C(F)(F)F)N=C3Sc4cc(C)ccc4N3C(=O)N2)cc1 (centres undefined) | 3.48 |
| C#CC(C)(C)NC(=O)CSc1nc2c(c(=O)n(C)c(=O)n2C)n1CCCC | -7.25 (active) |
| Cc1ccc(S(=O)(=O)CCSc2nc(C)cc(C(F)(F)F)c2C#N)cc1 | 10.9 |
| CC(=O)C(=Cc1cn(-c2ccccc2)nc1-c1ccccc1)C(C)=O | 3.2 |
| O=C(NCc1ccccn1)c1ccc(Cn2cc(Br)cn2)o1 | -3.96 (active) |
| CN(C)c1ccc(C(=O)N/N=C/c2cc(Br)cc(Br)c2O)cc1 | 4.65 |
| COC(=O)CN(C(=O)CSc1nnc(-c2cccc(OC)c2)o1)c1ccc(OC)cc1 | -0.85 |
| C(=N\c1nc2ccccc2[nH]1)/c1cccs1 | -1.35 |
| COc1ccc(CCNC(=S)Nc2ccc(C)cc2C)cc1 | -3.98 (active) |
| COc1ccc(CCNc2oc(COc3ccccc3Cl)nc2C#N)cc1OC | -3.1 (active) |
| COc1cccc(OC)c1OCCN(C)C | 3.98 |
| Cc1oc(C)c2c(=O)ccc3c(c12)OC(N)=C(C#N)C3c1ccccc1 (centres undefined) | 6.6 |
| COc1ccc(Cl)cc1NC(=O)CN1CCC(n2nnc3cc(C)ccc32)CC1 | -4.05 (active) |
